Test results as given in the supplement of paper PMC13172266.

Assays:
Assay in all cases: cell proliferation relative to vehicle (% of vehicle); higher = less growth inhibition
Conditions in all cases: 72 h
[1] = system: U2932 TK216-resistant clone 2
Procedure, shortened: (§1)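 A targeted inhibitor library of 348 compounds was tested on the ABC-DLBCL line U2932, both parental and two clones made resistant to an ETS-targeting agent by repeated exposure over almost a year. Cells were grown at 37°C and 5% CO2 in medium with 10% FBS, then treated at 500 nM or 50 nM for 72 h. MTT was added for 4 h, stopped with 25% SDS, and absorbance was read on a Cytation 3. Proliferation is reported as percent of proliferating cells relative to vehicle (DMSO).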

[2] = system: U2932 TK216-resistant clone 3
Procedure, shortened: as §1

[3] = system: U2932 parental
Procedure, shortened: as §1

| SMILES | cell proliferation ([1]; 50 nM) | cell proliferation ([1]; 500 nM) | cell proliferation ([2]; 50 nM) | cell proliferation ([2]; 500 nM) | cell proliferation ([3]; 50 nM) | cell proliferation ([3]; 500 nM) |
| --- | --- | --- | --- | --- | --- | --- |
| C[C@@H](Oc1cc(-c2cnn(C3CCNCC3)c2)cnc1N)c1c(Cl)ccc(F)c1Cl | 97.6 | 74.4 | 86.4 | 61.9 | 89.9 | 56.5 |
| O=c1oc2c(O)c(O)cc3c(=O)oc4c(O)c(O)cc1c4c23 [Ellagic acid] | 99 | 110 | 106 | 107 | 101 | 100 |
| Cc1ccc(NC(=O)c2ccc(CN3CCN(C)CC3)cc2)cc1Nc1nc(-c2cccnc2)cs1 [Masitinib (AB1010)] | 95.6 | 83.5 | 100 | 86.2 | 92.5 | 92.7 |
| Cc1[nH]nc2ccc(-c3cncc(OC[C@@H](N)Cc4ccccc4)c3)cc12 | 95.6 | 41.7 | 99.4 | 40.6 | 93.5 | 31.7 |
| CO[C@H]1C[C@@H]2CC[C@@H](C)[C@@](O)(O2)C(=O)C(=O)N2CCCC[C@H]2C(=O)O[C@H]([C@H](C)C[C@@H]2CC[C@@H](OP(C)(C)=O)[C@H](OC)C2)CC(=O)[C@H](C)/C=C(\C)[C@@H](O)[C@@H](OC)C(=O)[C@H](C)C[C@H](C)/C=C/C=C/C=C/1C [Ridaforolimus (Deforolimus, MK-8669)] | 67.9 | 64.3 | 62.2 | 58.5 | 56.4 | 57.2 |
| CCCCCOC(=O)Nc1nc(=O)n([C@@H]2O[C@H](C)[C@@H](O)[C@H]2O)cc1F [Capecitabine] | 103 | 105 | 104 | 108 | 99.9 | 98.3 |
| COC(=O)c1ccc([C@H]2c3[nH]c4ccccc4c3C[C@H](C(=O)OC)N2C(=O)CCl)cc1 | 85 | -2.9 | 84 | -4.49 | 100 | -1.25 |
| CC[C@H](CO)Nc1nc(NCc2ccccc2)c2ncn(C(C)C)c2n1 [Roscovitine (Seliciclib,CYC202)] | 105 | 102 | 107 | 107 | 99.6 | 106 |
| Cc1ccc([C@@H]2O[C@H](CO)[C@@H](O)[C@H](O)[C@H]2O)cc1Cc1ccc(-c2ccc(F)cc2)s1 [Canagliflozin] | 93.3 | 102 | 104 | 104 | 91.9 | 87.9 |
| O=C(/C=C/c1cccc(S(=O)(=O)Nc2ccccc2)c1)NO [Belinostat (PXD101)] | 104 | 48.6 | 98.1 | 67.6 | 90.1 | 41.8 |
| CC(C)N(C[C@H]1O[C@@H](n2cnc3c(N)ncnc32)[C@H](O)[C@@H]1O)[C@H]1C[C@@H](CCc2nc3cc(C(C)(C)C)ccc3[nH]2)C1 | 98.8 | 91.9 | 97.2 | 91.6 | 101 | 95.4 |
| CCCc1ccc(OCC(=O)N(Cc2nc(-c3cccnc3)no2)C(C)C)cc1 | 107 | 102 | 103 | 101 | 85.2 | 97.7 |
| S=C(NCc1ccc2c(c1)OCO2)N1CCN(c2ncnc3c2oc2ccccc23)CC1 [Amuvatinib (MP-470)] | 102 | 109 | 107 | 104 | 100 | 101 |
| O=C(Nc1ccc(OC(F)(F)F)cc1)c1sccc1NCc1ccnc2ccccc12 | 105 | 101 | 105 | 109 | 100 | 98.9 |
| Cc1ccc(S(=O)(=O)/C=C/C#N)cc1 | 107 | 113 | 109 | 104 | 102 | 102 |
| COc1cc2c(Oc3ccc(NC(=O)C4(C(=O)Nc5ccc(F)cc5)CC4)cc3F)ccnc2cc1OCCCN1CCOCC1 | 101 | 69.7 | 98.3 | 66 | 92.7 | 58.9 |
| Cc1[nH]c2ccccc2c1CCNCc1ccc(/C=C/C(=O)NO)cc1 [Panobinostat (LBH589)] | 14.9 | 4.33 | 12.9 | 11.5 | 9.5 | 0.518 |
| CN1CCN(CCOc2cc(OC3CCOCC3)c3c(Nc4c(Cl)ccc5c4OCO5)ncnc3c2)CC1 [Saracatinib (AZD0530)] | 103 | 97.1 | 99.6 | 101 | 94.1 | 98.9 |
| CC(=O)Nc1cccc(-n2c(=O)n(C3CC3)c(=O)c3c(Nc4ccc(I)cc4F)n(C)c(=O)c(C)c32)c1 | 103 | 105 | 98.2 | 93.7 | 92.9 | 94.4 |
| CS(=O)(=O)c1cccc(CNc2nc(Nc3ccc4c(c3)CCC(=O)N4)ncc2C(F)(F)F)c1 | 110 | 101 | 103 | 98.3 | 90.5 | 82.6 |
| Cc1nc(-c2ccc(OCC(C)C)c(C#N)c2)sc1C(=O)O [Febuxostat] | 101 | 110 | 106 | 104 | 102 | 103 |
| CCCS(=O)(=O)Nc1ccc(F)c(C(=O)c2c[nH]c3ncc(Cl)cc23)c1F | 99.4 | 97.3 | 106 | 106 | 95.1 | 95.6 |
| N#C/C(=C(/N)Sc1ccc(N)cc1)c1ccccc1C(F)(F)F | 102 | 98 | 90.8 | 92.8 | 104 | 99.2 |
| COCC[n+]1c2c(n(Cc3cnccn3)c1C)C(=O)c1ccccc1C2=O [YM155 (Sepantronium Bromide)] | -0.426 | -1.48 | -1.12 | -4.35 | 0.598 | -3.81 |
| O=C(O)c1ccc(Nc2ncc3c(n2)-c2ccc(Cl)cc2C(c2c(F)cccc2F)=NC3)cc1 | 104 | 80.2 | 112 | 86.2 | 99.6 | 65.5 |

| SMILES | cell proliferation ([1]; 50 nM) | cell proliferation ([1]; 500 nM) | cell proliferation ([2]; 50 nM) | cell proliferation ([2]; 500 nM) | cell proliferation ([3]; 50 nM) | cell proliferation ([3]; 500 nM) |
| --- | --- | --- | --- | --- | --- | --- |
| CCCCCCNC(=O)n1cc(F)c(=O)[nH]c1=O [Carmofur] | 98.3 | 101 | 104 | 99.8 | 102 | 103 |
| Oc1ccc(Nc2nc(-c3ccc(Cl)cc3)cs2)cc1 | 109 | 94.9 | 111 | 103 | 97 | 95.5 |
| O=C1c2c(O)ccc(O)c2C(=O)c2c(NCCNCCO)ccc(NCCNCCO)c21 [Mitoxantrone] | 12 | 5.19 | 16 | 15 | 18.8 | 8.11 |
| Nc1ncn([C@@H]2O[C@H](CO)[C@@H](O)[C@H]2O)c(=O)n1 [Azacitidine] | 103 | 96.5 | 103 | 97.2 | 99.9 | 91.8 |
| CCn1c(-c2nonc2N)nc2c(C#CC(C)(C)O)ncc(OC[C@H]3CCCNC3)c21 | 91.1 | 54.1 | 97 | 66.9 | 90.5 | 58.6 |
| CCCCCCCCCCCC1=C(O)C(=O)C=C(O)C1=O [Embelin] | 90.5 | 98.8 | 103 | 103 | 100 | 89.7 |
| C[C@H](NC(=O)/C(C#N)=C/c1cccc(Br)n1)c1ccccc1 | 108 | 111 | 109 | 102 | 105 | 102 |
| CC(C)N(CCCNC(=O)Nc1ccc(C(C)(C)C)cc1)C[C@H]1O[C@@H](n2cc(Br)c3c(N)ncnc32)[C@H](O)[C@@H]1O | 108 | 100 | 105 | 96.1 | 96.7 | 100 |
| Nc1cc(C(F)(F)F)c(-c2cc(N3CCOCC3)nc(N3CCOCC3)n2)cn1 [BKM120 (NVP-BKM120, Buparlisib)] | 112 | 77.9 | 96.2 | 72.4 | 97.7 | 78.5 |
| CCO[C@@H]1OC(=O)C[C@@H]1NC(=O)[C@@H]1CCCN1C(=O)[C@@H](NC(=O)c1ccc(N)c(Cl)c1)C(C)(C)C | 105 | 105 | 101 | 102 | 95.4 | 98.2 |
| Cc1cc(N2CCOCC2)cc2[nH]c(-c3c(NC[C@@H](O)c4cccc(Cl)c4)cc[nH]c3=O)nc12 | 110 | 96 | 100 | 92.8 | 102 | 100 |
| COc1cc2c(cc1O)CC[C@@H]1[C@@H]2CC[C@]2(C)[C@@H](O)CC[C@@H]12 [2-Methoxyestradiol (2-MeOE2)] | 105 | 102 | 103 | 83.4 | 99.8 | 54 |
| CC(C=CC(=O)NO)=CC(C)C(=O)c1ccc(N(C)C)cc1 (stereo not given) [Trichostatin A (TSA)] | 68.3 | 8.5 | 74.5 | 4.96 | 67.2 | 2.14 |
| CC(C)(C)c1cnc(CSc2cnc(NC(=O)C3CCNCC3)s2)o1 | 91.1 | 14.7 | 77.8 | 17.2 | 90.1 | 12.1 |
| CC#CC(=O)N1CCC[C@H]1c1nc(-c2ccc(C(=O)Nc3ccccn3)cc2)c2c(N)nccn12 | 70 | 64.8 | 75.8 | 72.9 | 77.4 | 75.6 |
| COc1cc2c(NC3CCN(CC4CCCCC4)CC3)nc(N3CCCN(C(C)C)CC3)nc2cc1OCCCN1CCCCC1 | 95.3 | 105 | 91.4 | 115 | 96.3 | 110 |
| Cn1nnc2c(C(N)=O)ncn2c1=O [Temozolomide] | 110 | 110 | 107 | 100 | 98.8 | 96.5 |
| C[C@]12CCC(=O)C=C1CC[C@@H]1[C@@H]2[C@@H](O)C[C@@]2(C)[C@H]1CC[C@]2(O)C(=O)CO [Hydrocortisone] | 95.7 | 81.2 | 97.8 | 85.1 | 96.1 | 87.3 |
| CC[C@H](Nc1ncnc2[nH]cnc12)c1nc2cccc(F)c2c(=O)n1-c1ccccc1 [CAL-101 (Idelalisib, GS-1101)] | 103 | 109 | 97.8 | 99.3 | 92.6 | 96.6 |
| O=C1NC(=O)C(c2ccccc2[N+](=O)[O-])=C1Nc1ccc(O)c(Cl)c1 | 111 | 113 | 110 | 105 | 108 | 101 |
| C=C1/C(=C\C=C2/CCC[C@]3(C)[C@@H]([C@H](C)/C=C/[C@H](C)C(C)C)CC[C@@H]23)C[C@@H](O)C[C@@H]1O [Doxercalciferol] | 104 | 92.2 | 101 | 103 | 105 | 98.5 |
| CCCCOc1c(C(=O)c2c(F)cc(C)cc2F)c[nH]c2nncc1-2 | 78.8 | 59.3 | 92.2 | 58.9 | 89.3 | 77.1 |
| Nc1nc(Nc2ccc(S(N)(=O)=O)cc2)nn1C(=O)c1c(F)cccc1F | 103 | 85.3 | 102 | 78.1 | 98.8 | 87.7 |
| Cc1c(NC(=O)OC[C@@H]2COCCN2)cn2ncnc(Nc3ccc4c(cnn4Cc4cccc(F)c4)c3)c12 | 100 | 80.4 | 98.1 | 71.9 | 97.2 | 81.6 |
| CCCCNc1ncc2c(-c3ccc(CN4CCN(C)CC4)cc3)cn([C@H]3CC[C@H](O)CC3)c2n1 | 95.5 | 71.1 | 92 | 65.6 | 91.3 | 62.7 |
